Screening results deposited in PubChem BioAssay by several laboratories.
Shown are actives, neighbours in structure and some others; about 0.82% of the full set was active somewhere.
Keap1 Nrf2 FP: Keap1-Nrf2 protein-protein interaction inhibitors, primary screen, biochemical, fluorescence polarization, single point; AID 504523, 2011; 340,000 compounds, 0.15% hits; inhibition, % at 9.4 µM; Keap1 Kelch-Nrf2 peptide fluorescence polarization, 1536-well; Kelch-like ECH-associated protein 1 (Homo sapiens), Q14145; in the data active = inhibition above about 12%;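 also: human Keap1 Kelch domain with fluorescein labeled Nrf2 9mer peptide probe; 0% = neutral control wells and 100% = peptide positive control; higher means more block of Keap1 binding to Nrf2 peptide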
C-LANA FP: inhibitors of KSHV C-LANA binding to DNA, primary screen, biochemical, fluorescence polarization, FAM-LBS DNA, MBP-C-LANA, single point. AID 504423, 2011. inhibition, % at 9 µM. Kaposi's sarcoma herpesvirus LANA C-terminal domain (residues 932-1162) DNA binding. 340,000 compounds, 0.078% hits;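 active = highest replicate inhibition at or above 60% at 9 µM, even if other replicates fall short; inactive = all replicates below 60% inhibition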;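 also: 0% = neutral control wells and 100% = 4 µM acridine orange control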
RTF Ca sens act: cardiac RTF calcium sensitivity activators, primary screen, biochemical, IANBD-TnC fluorescence, EC20 calcium | Troponin I, cardiac muscle (Homo sapiens) + Troponin T, cardiac muscle (Homo sapiens) + … | activation, % at 7.2 µM | 340,000 compounds, 0.24% hits | AID 493008, 2010 | IANBD-labeled TnC RTF fluorescence at EC20 calcium; 0% EC20 calcium, 100% full calcium;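 active = activation above the mean over all tested compounds plus 3 SD, cut at about 30% in these data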;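 also: rise in fluorescence read as greater calcium sensitivity of cardiac thin filaments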
eLon inh: inhibitors of E. coli Lon protease, primary screen, biochemical, fluorescence polarization; P0A9M0; purified E. coli Lon protease; inhibition, % at 7.94 µM; 360,000 compounds, 0.42% hits; AID 602123, 2011; in the data active = inhibition above about 13%, passing the limit was not always enough;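 also: 0% = enzyme with probe and DMSO and 100% = no enzyme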
Target sequence (P0A9M0 whole entry, looked up): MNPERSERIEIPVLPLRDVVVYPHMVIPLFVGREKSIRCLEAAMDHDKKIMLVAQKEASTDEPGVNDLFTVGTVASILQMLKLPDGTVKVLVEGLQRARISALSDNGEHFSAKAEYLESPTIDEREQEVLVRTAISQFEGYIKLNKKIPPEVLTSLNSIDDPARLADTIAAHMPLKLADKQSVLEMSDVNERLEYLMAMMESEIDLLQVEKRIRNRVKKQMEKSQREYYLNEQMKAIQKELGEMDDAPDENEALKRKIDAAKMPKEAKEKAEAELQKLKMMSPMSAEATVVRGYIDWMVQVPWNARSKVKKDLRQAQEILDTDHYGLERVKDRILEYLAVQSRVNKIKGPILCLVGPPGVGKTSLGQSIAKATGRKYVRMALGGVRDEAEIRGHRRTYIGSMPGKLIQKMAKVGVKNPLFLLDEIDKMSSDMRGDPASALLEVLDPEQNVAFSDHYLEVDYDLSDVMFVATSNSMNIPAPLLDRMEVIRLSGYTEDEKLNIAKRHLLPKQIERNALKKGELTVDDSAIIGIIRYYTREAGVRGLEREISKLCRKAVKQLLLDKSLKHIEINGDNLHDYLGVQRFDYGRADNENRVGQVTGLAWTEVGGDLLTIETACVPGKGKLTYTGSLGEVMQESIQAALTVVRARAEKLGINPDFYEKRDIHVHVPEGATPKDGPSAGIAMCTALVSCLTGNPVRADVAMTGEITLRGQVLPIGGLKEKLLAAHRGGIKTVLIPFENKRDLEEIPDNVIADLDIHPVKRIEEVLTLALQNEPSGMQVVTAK
RTF Ca sens inh: cardiac RTF calcium sensitivity inhibitors, primary screen, biochemical, IANBD-TnC fluorescence, EC70 calcium; IANBD-labeled cardiac RTF, Ca2+ fluorescence; inhibition, % at 7.15 µM; 340,000 compounds, 0.12% hits;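 active = inhibition above the mean inhibition of all tested compounds plus 3 SD, cut at about 17% in these data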;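 also: assay run at fixed EC70 calcium of 1.6 mM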
eLon confirm: E. coli Lon protease inhibitor retest, confirmation, biochemical, fluorescence polarization; shares compounds with eLon inh; purified E. coli Lon; inhibition, % at 7.94 µM; 1,400 compounds, 31% hits; AID 602230, 2012; in the data active = inhibition above about 16%;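 also: 0% = enzyme with probe and DMSO and 100% = no enzyme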
* hit, by the source's call; i = inactive; . = no result given.

SMILES	Keap1 Nrf2 FP	C-LANA FP	RTF Ca sens act	eLon inh	RTF Ca sens inh	eLon confirm
O=C(Nc1ccccc1)Nc1nnc([C@@H]2C[C@H](O)[C@@H](CO)O2)s1	.	.	.	-17	.	.
CSc1ncnc2c1ncn2CCCN1CCN(c2ccccn2)CC1	.	.	.	-4	.	.
CC1CCN(C(=O)C(C)NCc2ccc(F)cc2)CC1 (stereo unspecified)	1	1	1	36*	2	3
CCN1CCN(Cc2c(O)ccc3c(=O)c(-c4ccccc4OC)coc23)CC1	6	-1	3	0	-2	.
C[C@H](CO)N1C[C@H](C)[C@@H](CN(C)C(=O)NC2CCCCC2)Oc2ccc(NC(=O)Cc3ccccc3)cc2C1=O	-2	0	-8	-3	-8	.
N=C1CCCC1C(=S)SCCC(N)=O (stereo unspecified)	.	.	.	-8	.	.
COC(=O)c1cc(NS(=O)(=O)c2cccs2)cc(NS(=O)(=O)c2cccs2)c1	6	0	-5	125*	-11	16
CCC(C)C(=O)C(=O)N1CCC(n2nccc2NC(=O)CCOc2ccccc2)CC1 (stereo unspecified)	.	.	.	4	.	.
Cc1cc2nc3c(=O)n(CCc4ccccc4)c(=O)[nH]c3nc2cc1N	11	35	516*	166*	i	89*
COCCNC(=O)c1c[nH]c2ccc(S(=O)(=O)Nc3ccccc3F)cc2c1=O	-1	-1	-2	18*	-1	9
COC(=O)CCC(=O)OC1(C)C(=O)C=C2C=C(C3CC3)N(C(CO)CO)C=C2C1=O (stereo unspecified)	-6	3	2	27*	0	7
Cn1c(-c2ccccc2)c(CCO)c2ccccc21	-2	2	-9	32*	-13	-7
